BoNT A protease: BoNT A light chain protease inhibition. actives 0.17% (n = 360,000). AID 588499. inhibition, % at 10 µM. multiplex microsphere protease substrate cleavage, flow cytometry; also: plate controls were buffer without enzyme for full effect and enzyme alone for no effect
Anthrax LF inh2: inhibitors of Bacillus anthracis lethal factor protease; actives 0.12% (n = 360,000); P15917; AID 588501; multiplex microsphere protease cleavage assay, LF; inhibition, % at 10 µM; also: plate controls were buffer without enzyme for full effect and enzyme alone for no effect
Target sequence (P15917 whole entry, looked up): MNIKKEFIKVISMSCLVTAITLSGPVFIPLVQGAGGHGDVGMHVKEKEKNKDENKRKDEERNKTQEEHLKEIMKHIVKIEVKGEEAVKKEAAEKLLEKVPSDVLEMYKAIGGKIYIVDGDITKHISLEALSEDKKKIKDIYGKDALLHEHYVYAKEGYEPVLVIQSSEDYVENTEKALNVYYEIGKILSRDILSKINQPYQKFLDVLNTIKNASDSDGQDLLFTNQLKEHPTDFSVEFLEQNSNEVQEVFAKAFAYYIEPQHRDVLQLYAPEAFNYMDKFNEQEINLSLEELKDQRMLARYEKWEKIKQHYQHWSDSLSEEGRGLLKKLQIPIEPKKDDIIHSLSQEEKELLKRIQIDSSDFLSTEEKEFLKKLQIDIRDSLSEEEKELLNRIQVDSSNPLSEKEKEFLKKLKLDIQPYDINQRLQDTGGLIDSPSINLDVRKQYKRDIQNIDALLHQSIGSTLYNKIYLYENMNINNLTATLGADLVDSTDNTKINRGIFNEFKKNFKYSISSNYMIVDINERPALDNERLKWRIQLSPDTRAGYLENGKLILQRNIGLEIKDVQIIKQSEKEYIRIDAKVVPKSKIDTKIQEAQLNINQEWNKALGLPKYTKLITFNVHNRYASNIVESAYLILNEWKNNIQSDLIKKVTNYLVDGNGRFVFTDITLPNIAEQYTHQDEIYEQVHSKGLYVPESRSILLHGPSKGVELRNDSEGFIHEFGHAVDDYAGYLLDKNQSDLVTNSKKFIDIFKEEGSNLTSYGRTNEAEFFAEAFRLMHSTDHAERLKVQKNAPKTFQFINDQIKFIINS
BoNT F protease: inhibitors of Botulinum neurotoxin F light chain protease | Multiplex microsphere protease cleavage assay, flow cytometry | actives 0.22% (n = 360,000) | inhibition, % at 10 µM; in the data active = inhibition above about 35%, passing the limit was not always enough; inconclusive = no clear call, values can overlap the other calls; also: plate controls were buffer without enzyme for full effect and enzyme alone for no effect
3CLpro inhibitor: SARS-CoV 3CLpro protease inhibition; AID 1706; actives 0.14% (n = 290,000); recombinant SARS-CoV 3CLpro, quenched FRET peptide cleavage; P0C6X7; inhibition, % at 6 µM; in the data active = inhibition above about 12%
Bead autofluor: counter-screen for toxin protease inhibitors: compound fluorescence; compound autofluorescence counterscreen, microsphere flow cytometry; stronger effect = higher value; fluorescence intensity (concentration not given with the values); actives 3.1% (n = 360,000); AID 624483; in the data active = fluorescence intensity above about 16000; inconclusive = no clear call, values can overlap the other calls
* hit, by the source's call; ? = inconclusive; . = no result shown. Only some compounds are listed: those with a hit (about 3.5% of all), similar ones and a draw of the others. Rule as the data show it, unless noted: active = inhibition above about 30%; inconclusive = no clear call, values can overlap the other calls; inactive = below that.

SMILES	BoNT A protease	Anthrax LF inh2	BoNT F protease	3CLpro inhibitor	Bead autofluor
O=C(CN1C(=O)c2cccnc2C1=O)c1ccccc1	-3.4	-0.2	-5.9	0.9	20963*
CCOCCCn1c(=S)[nH]c2cc(C(=O)N3CCC(C(N)=O)CC3)ccc2c1=O	1.9	-8.3	2.0	-5.2	?
O=C(Nc1cccnc1Cl)c1cc(-c2ccc(F)cc2)on1	1.9	-3.5	14.3	-5.6	4087
O=c1c2ccccc2[se]n1-c1ccccc1	81.1*	3.6	38.3*	1.4	7730
Cc1cccc(C)c1NC(=O)CN(C)C(=O)C1CC(=O)N(c2cccc3ccccc23)C1 (configuration not stated)	-1.1	-9.8	-0.1	.	7859
C[C@@H](C(=O)Nc1nccs1)N1C(=O)C2CC=CCC2C1=O (some centres not stated)	0.4	-1.8	8.3	.	3580
O=C1C2CCCN2C(=O)N1CCCN1CCN(c2ccc([N+](=O)[O-])cc2)CC1 (configuration not stated)	-2.7	12.1	46.5*	4.0	3813
O=C(NCc1ccccn1)c1ccc(Br)s1	-4.7	-10.4	-9.4	1.9	17043*
COc1ccc(-c2c(C)nn3c(N4CCC(C(=O)NCCN(C)C)CC4)cc(C)nc23)cc1OC	-1.6	-2.2	-1.9	4.4	23368*
Oc1ccccc1C(=S)N1CCCCCC1	2.3	-8.0	1.2	-5.0	19817*
Cc1ccc(NC(=O)CSc2nc(N)cc(=O)[nH]2)cc1Cl	-13.5	-17.0	-32.1	7.6	4128
N#Cc1c(SCC(=O)OCc2ccccc2)nsc1SCC(=O)OCc1ccccc1	-0.9	-21.4	-10.8	4.8	9678
CCn1cnc2c1c(=O)n(CC(=O)O)c(=O)n2Cc1ccccc1	2.5	15.2	-7.0	3.0	3920
O=C(NC12CC3CC(CC(C3)C1)C2)c1ccccc1	0.0	-4.3	-7.2	0.5	4492
CCOc1ccc(NC(=S)NC2CC3CCC(C2)N3Cc2ccco2)cc1 (configuration not stated)	0.0	-3.8	-4.1	-1.8	4191
O=C(CSCc1ccc(F)cc1)N1CCOCC1	6.8	-11.8	7.6	-1.2	20026*
c1ccc(NC(=NCc2ccco2)c2ccccc2)cc1	1.9	-2.7	22.6	-1.0	6397
CCOC(=O)/C(C(N)=NCc1ccco1)=C(/O)c1ccccc1	-0.2	-1.4	-1.9	0.6	23453*
COC(=O)Nc1ccc(S(=O)(=O)N2CCCCCC2)cc1	-0.7	-5.5	-0.9	1.4	11195
CCn1c(=O)c2c(O)cc(=O)oc2c2ccccc21	?	3.0	-2.5	0.6	22829*
Cc1noc(C)c1COc1cccc(C(=O)OC(C)C(=O)Nc2ccc3c(c2)OCO3)c1 (configuration not stated)	3.8	-0.1	-0.3	7.8	19670*
Cc1cc(NC(=O)COC(=O)c2cccc(OCc3ccccc3)c2)no1	-0.6	0.4	-2.5	0.4	20597*
COc1ccc(NC(=O)CN2CCC3(O)CCCCC3C2c2ccccc2OC)cc1 (configuration not stated)	.	.	.	-3.8	.
Cc1ccc2c(CC(=O)OCn3nnc4ccccc4c3=O)coc2c1	-0.2	-1.3	-1.9	6.3	3131
CC(C)(C)C1CCc2onc(C(=O)NC3CCCC3)c2C1 (configuration not stated)	-3.0	-1.8	-5.8	-0.7	21049*
SMILES	BoNT A protease	Anthrax LF inh2	BoNT F protease	3CLpro inhibitor	Bead autofluor
CC(C)C(c1nnnn1C1CCCC1)N1CCc2ccccc21 (configuration not stated)	6.5	-8.3	-2.1	-1.4	17487*
CC(=O)NCCNC(=O)[C@H](Cc1ccccc1)NC(=O)c1cccs1	?	-5.0	-0.8	3.0	20647*
COc1ccc(-n2nc(C(=O)NCc3ccco3)c3ccccc3c2=O)cc1	4.9	-1.4	3.6	5.1	19127*
CC(C)(Oc1ccc(Cl)cc1)C(=O)NCc1ccncc1	-0.4	-3.7	-1.2	0.3	20771*
S=C1NCN(Cc2cccnc2)CN1	1.4	?	35.0*	5.2	3668
CCn1cc(C(=O)O)c(=O)c2cc(OC)ccc21	-14.1	-13.3	-51.1	2.4	19754*
Cn1c(C(=O)NCCCN2CCN(c3ccc(F)cc3)CC2)cc2c(=O)n(C)c3ccccc3c21	-0.6	-7.4	0.3	.	4367
O=C(CSc1nncs1)N1CCN(C(=O)c2ccco2)CC1	-1.2	-2.1	12.2	.	6614
